Several values for one entry are separate records, joined by “and”; a condition that tells them apart may be missing. Identical values can stand only once. Among all 5,500 compounds or so, about 2,000 (36%) were called active. Roughly 18% stayed inconclusive and do not appear here. Cut-off read from the data, not from the text of the source: active = normalized growth mostly below about 0.91 (no sharp cut-off); inconclusive = no clear call, values can overlap the other calls; inactive = mostly above about 0.92. The list shows a part of the results.
Assay: chemical genetic growth profiling, strain panel (AID 1159580);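 note: tested at 20 µM; growth read once vehicle control cultures reached saturation at 30 °C; 1 = growth at the plate median or of vehicle wells; lower values mean less growth of the strain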
Conditions: S. cerevisiae deletion strains, growth OD

Measured: normalized growth

O=C(O)CNCP(=O)(O)O
inactive: locus YAL013W, strain DEP1, active compounds read low 0.998 | locus YAL021C, strain ccr4, active compounds read low 1.04 | locus YAL026C, strain drs2, active compounds read low 1.02 | locus YAL030W, strain snc1, active compounds read low 1.02 | locus YBL061C, strain skt5, active compounds read low 1.01 | locus YBR009C, strain hhf1, active compounds read low 1.01 | locus YBR021W, strain FUR4, active compounds read low 0.992 | locus YBR023C, strain chs3, active compounds read low 1.02 | locus YBR171W, strain sec66, active compounds read low 1.04 | locus YBR229C, strain ROT2, active compounds read low 1 | locus YBR231C, strain swc5, active compounds read low 1.02 | locus YBR279W, strain paf1, active compounds read low 1.02 | locus YCL011C, strain gbp2, active compounds read low 1.02 | locus YCL016C, strain dcc1, active compounds read low 1.02 | locus YCL029C, strain bik1, active compounds read low 1.01 | locus YCL061C, strain MRC1, active compounds read low 1.01 | locus YCL069W, strain vba3, active compounds read low 1.02 | locus YCR088W, strain abp1, active compounds read low 1.01 | locus YDL005C, strain med2, active compounds read low 1.03 | locus YDL035C, strain GPR1, active compounds read low 1.02 | locus YDL040C, strain nat1, active compounds read low 1.02 | locus YDL074C, strain BRE1, active compounds read low 1.04 | locus YDL101C, strain DUN1, active compounds read low 1.02 | locus YDL134C, strain PPH21, active compounds read low 1.01 | locus YDL185W, strain tfp1, active compounds read low 1.01 | locus YDL192W, strain arf1, active compounds read low 1.01 | locus YDR001C, strain nth1, active compounds read low 1.01 | locus YDR069C, strain doa4, active compounds read low 1.02 | locus YDR101C, strain arx1, active compounds read low 1 | locus YDR137W, strain rgp1, active compounds read low 1.02 | locus YDR150W, strain NUM1, active compounds read low 0.997 | locus YDR159W, strain sac3, active compounds read low 1.02 | locus YDR162C, strain NBP2, active compounds read low 1 | locus YDR195W, strain ref2 1.01 | locus YDR297W, strain sur2, active compounds read low 1.01 | locus YDR318W, strain mcm21, active compounds read low 1.02 | locus YDR334W, strain swr1, active compounds read low 1.03 | locus YDR335W, strain msn5, active compounds read low 1.02 | locus YDR388W, active compounds read low 1.01 | locus YDR392W, strain spt3, active compounds read low 1.03 | locus YDR502C, strain sam2, active compounds read low 1.01 | locus YEL003W, strain gim4, active compounds read low 1.01 | locus YEL037C, strain rad23, active compounds read low 1.01 | locus YEL061C, strain CIN8 (second series), active compounds read low 1.02 | locus YEL061C, strain CIN8, active compounds read low 0.998 | locus YER015W, strain faa2, active compounds read low 1.02 | locus YER016W, strain bim1, active compounds read low 1.01 | locus YER110C, active compounds read low 1.02 | locus YER111C, strain swi4, active compounds read low 1.01 | locus YER155C, strain BEM2 (second series), active compounds read low 1.02 | locus YER155C, strain BEM2, active compounds read low 1.01 | locus YER167W, strain BCK2, active compounds read low 0.999 | locus YFR010W, strain ubp6, active compounds read low 1.02 | locus YGL078C, strain dbp3, active compounds read low 1.01 | locus YGL086W, strain mad1, active compounds read low 1 | locus YGL167C, strain pmr1, active compounds read low 1.02 | locus YGL173C, strain kem1, active compounds read low 1.01 | locus YGL227W, strain vid30, active compounds read low 1.02 | locus YGL240W, strain doc1, active compounds read low 1.02 | locus YGL248W, strain PDE1, active compounds read low 1.02 | locus YGL253W, strain hxk2, active compounds read low 1.01 | locus YGR078C, strain PAC10, active compounds read low 1.01 | locus YGR135W, strain pre9, active compounds read low 1.02 | locus YGR229C, strain SMI1, active compounds read low 1.02 | locus YGR252W, strain gcn5, active compounds read low 1.01 | locus YHR013C, strain ard1, active compounds read low 1.06 | locus YHR027C, strain rpn1, active compounds read low 1 | locus YHR030C, strain SLT2, active compounds read low 1.01 and 0.97 | locus YHR079C, strain IRE1 (second series), active compounds read low 1.01 | locus YHR079C, strain IRE1, active compounds read low 0.992 | locus YHR094C, strain hxt1, active compounds read low 1 | locus YHR129C, strain ARP1, active compounds read low 1.01 | locus YHR142W, strain chs7, active compounds read low 1.02 | locus YHR200W, strain rpn10, active compounds read low 1.01 | locus YIL066C, strain RNR3, active compounds read low 1.02 | locus YIL073C, strain SPO22, active compounds read low 1.08 | locus YIL125W, strain kgd1, active compounds read low 1.01 | locus YIR030C, strain dcg1, active compounds read low 1.01 | locus YJL092W, strain hpr5, active compounds read low 1.02 | locus YJL095W, strain BCK1 (second series), active compounds read low 1.01 | locus YJL095W, strain BCK1, active compounds read low 1.01 and 0.975 | locus YJL115W, strain asf1, active compounds read low 1.02 | locus YJL129C, strain trk1, active compounds read low 1.03 | locus YJL134W, strain LCB3, active compounds read low 1.01 | locus YJL154C, strain vps35, active compounds read low 1.02 | locus YJL164C, strain tpk1, active compounds read low 1.02 | locus YJL166W, strain qcr8, active compounds read low 1.02 | locus YJL168C, strain set2, active compounds read low 1.01 | locus YJL187C, strain SWE1 (second series), active compounds read low 1.01 | locus YJL187C, strain SWE1, active compounds read low 1.01 | locus YJR043C, strain POL32, active compounds read low 1.01 | locus YJR066W, strain TOR1, active compounds read low 0.926

Reference: PubChem BioAssay AID1159580 (chemical genetic matrix, 2015)
